Source: PubChem BioAssay AID602399 (Sanford-Burnham Center for Chemical Genomics, 2012)
The whole screen tested about 360,000 compounds, of which about 2,800 (0.78%) were called active. Only a selection was taken, and actives are over-represented in it overall. Values without a mark were called inactive. No stated cut-off is given here; in the data, active means inhibition above about 26%; inactive means the rest.

system: Nicotinate-nucleotide adenylyltransferase NadD (Staphylococcus aureus N315); experiment: inhibitors of S. aureus NadD, primary screen, biochemical, colorimetric, uHTS (AID 602399); conditions: purified NadD enzyme, colorimetric absorbance read-out; at 20 µM; active compounds read high

Question: `CCCCCn1c(=O)c(C(=O)Nc2c(C)n(C)n(-c3ccccc3)c2=O)c(O)c2ccccc21` was tested. Which inhibition did it give?
Answer: 29.9% (active)

Question: With `CCN1C(=O)NC(=O)C2(CCCC2)C1=O` as the compound, how does the inhibition read?
Answer: 1.24%

Question: With `COCc1cc(OC(=O)N(C)C)nc(-c2ccc(C)c(Cl)c2)n1` as the compound, how does the inhibition read?
Answer: -4.84%

Question: With `CC1(C)C(c2ccccc2)=NC(c2cccnc2)=[N+]1[O-]` as the compound, how does the inhibition read?
Answer: -1.36%

Question: For `Clc1ccc2nc3c(c(-c4ccccc4)c2c1)CNCC3`, which inhibition is on record?
Answer: -4.51%

Question: Which inhibition does the source give for `CCCCn1c(=O)c(C(=O)Nc2ccccc2Cl)c(O)c2ccccc21` here?
Answer: -7.15%

Question: Which inhibition does the source give for `CC1=CC(=Cc2sc3ccccc3[n+]2C)C=C(C)O1` here?
Answer: 1.49%

Question: Which inhibition does the source give for `COC1C(O)C(C)OC(OC2CCC3(C=O)C(CCC4C3CCC3(C)C(C5=CC(=O)OC5)CCC43O)C2)C1O` (stereo not given) here?
Answer: -4.34%

Question: How did the inhibition turn out when `CCCCCn1c(=O)c(C(=O)NCc2ccccc2)c(O)c2ccccc21` was run?
Answer: 1.88%

Question: With `O=C1NC(=O)N(Cc2ccco2)C(=O)/C1=C\c1ccc(-c2ccc(F)cc2)o1` as the compound, how does the inhibition read?
Answer: 38.2% (active)

Question: For `Cc1cccc(N2C(=O)NC(=O)/C(=C\c3cnn(-c4ccccc4)c3)C2=O)c1`, which inhibition is on record?
Answer: 31.6% (active)

Question: For `O=C(Cn1c(=O)n(CC2CS2)c2ccccc21)N1CCCCC1` (stereo not given), which inhibition is on record?
Answer: -1.82%

Question: With `O=c1[nH]c(CN2CC=C(c3ccccc3)CC2)nc2scc(-c3cccs3)c12` as the compound, how does the inhibition read?
Answer: 29.6% (active)

Question: How did the inhibition turn out when `COC1=C[C@@H]2[C@@H]3Cc4ccc(OC)c(O)c4[C@]2(CCN3C)CC1=O` was run?
Answer: 3.24%

Question: `COC(=O)C1=C(c2cc3ccccc3o2)C[C@@H]2CC[C@H]1N2C(=O)NC1CCCCC1` was tested. Which inhibition did it give?
Answer: 0.201%

Question: How did the inhibition turn out when `c1cc2c(cc1C1OCC3C(c4ccc5c(c4)OCO5)OCC13)OCO2` (stereo not given) was run?
Answer: 1.25%

Question: With `CCOC(=O)c1c(C)c(C(=O)N2CCC3(CC2)OCCO3)c(C)n1CC` as the compound, how does the inhibition read?
Answer: -2.05%

Question: `COC(=O)CN1C(=O)C2(C(C(=O)OC)=C(N)Oc3ccccc32)C2=C1CC(C)(C)CC2=O` (stereo not given) was tested. Which inhibition did it give?
Answer: -11.2%

Question: With `COc1cccc(-c2nc3ccc(N4CCN(C)CC4)cc3[nH]2)c1` as the compound, how does the inhibition read?
Answer: -5.51%

Question: How did the inhibition turn out when `Cc1cccc(NC(=O)N2CC3CC(C2)c2cccc(=O)n2C3)c1` (stereo not given) was run?
Answer: -1.21%
